# Results reported in PubChem BioAssay.
# Inconclusive results are not listed. Calls of active or inactive are those of the source. Unless noted, no cut-off is given here; in the data, nearly all actives have AC50 up to about 26 µM.
# Assays:
# [1] = growth inhibition of DIPG glioma cells, dose response, cell-based, SU-DIPG-XVII, MIPE5.0, CellTiter-Glo, qHTS (AID 1347060); conditions: SU-DIPG-XVII viability, CellTiter-Glo ATP luminescence;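 for AC50: cells exposed to compound for 48 hours before viability readout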
# [2] = growth inhibition of DIPG glioma cells, dose response, cell-based, SU-DIPG-XIII, MIPE5.0, CellTiter-Glo, qHTS (AID 1347064; cut-off not given, nearly all actives have AC50 up to about 23 µM;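 for AC50: cells exposed to compound for 48 hours before the viability read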); conditions: SU-DIPG-XIII viability, CellTiter-Glo ATP luminescence
# [3] = viability loss in pontine glioma line – cell-based, SU-DIPG-XXV, MIPE5.0, CellTiter-Glo, qHTS, dose response (AID 1347065); conditions: CellTiter-Glo ATP luminescence;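 note: cells exposed to compound for 48 hours before ATP readout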
# [4] = JHH-DIPG-1 glioma cell viability, MIPE5.0 library, CellTiter-Glo luminescence, qHTS (AID 1347067); conditions: JHH-DIPG-1 glioma viability, CellTiter-Glo ATP luminescence;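 note: cells exposed to compound for 48 hours before readout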
# [5] = sensitizers of A549 cells to miR-34 induction, primary screen, imaging, A549 dox-inducible miR-34, nuclei and caspase counts (AID 1347080;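 active = compounds whose cell count with miR-34 switched on is under 0.7 times the count with it off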); conditions: A549 miR-34 inducible, Hoechst nuclei count, 48 h
# [6] = survival rescue of mitochondrial mutant cells in low glucose, primary screen, MELAS cybrids, Rieske KO mouse fibroblasts, CellTiter-Glo (AID 1508586;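 active = mean z-score across replicates of 1.96 or higher in either the MELAS or the Rieske mutant cell line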;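 note: z relative to plate mean and SD of compound and empty wells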)
# [7] = SU-DIPG-XXV glioma cell viability, MIPE5.0 library, qHTS (AID 1347068; cut-off not given, nearly all actives have IC50 up to about 30 µM;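 for IC50: cells exposed to compound for 48 hours before viability readout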)
# [8] = ovarian cancer cell viability with rucaparib, profiling panel, oncology-focused library, rucaparib conditional (AID 1508598;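 active = normalized viability below 100% at a tested concentration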); conditions: patient-derived ovarian cancer cells, CellTiter-Glo viability, 144 h, stronger effect = lower value
# [9] = stronger effect = lower value, cell number ratio, induced over uninduced
# [10] = measured here: relative caspase fold change +Dox/-Dox
# [11] = measured here: total cells with miR-34 induction, stronger effect = lower value
# [12] = measured here: total cells without miR-34 induction
# [13] = MELAS cybrid survival, CellTiter-Glo 48 h, stronger effect = higher value
# [14] = Rieske KO mouse fibroblast survival, CellTiter-Glo 72 h
smiles,measurement,setting,value
COc1cc2ncnc(Oc3cccc(NC(=O)Nc4cc(C(C)(C)C(F)(F)F)on4)c3)c2cc1OC,AC50,[1],5900 nM (active)
same,AC50,[2],16600 nM (active)
same,AC50,[3],10500 nM (active)
same,AC50,[4],14800 nM (active)
same,fold change,[5]; [9],0.934 (inactive)
same,fold change,[5]; [10],0.373
same,cell count,[5]; [11],3270
same,cell count,[5]; [12],3490
same,z-score,[6]; [13],-0.488 (inactive)
same,z-score,[6]; [14],1.15
COc1cccc(OCCCN)c1-c1cc(Nc2cnc(C#N)cn2)n[nH]1,AC50,[1],33.2 nM (active)
same,AC50,[2],74.2 nM (active)
same,AC50,[3],59 nM (active)
same,outcome,[7],inactive
C=CC(=O)N1CC/C(=C\c2ccc(F)c([N+](=O)[O-])c2)C(=O)/C(=C/c2ccc(F)c([N+](=O)[O-])c2)C1,AC50,[1],74.2 nM (active)
same,AC50,[2],59 nM (active)
same,AC50,[3],93.4 nM (active)
same,IC50,[7],186 nM (active)
Cc1ncc(NC(=O)c2ccc(CN3CCN(C)CC3)c(C(F)(F)F)c2)cc1Nc1nccc(-c2cccnc2)n1,AC50,[1],23500 nM (active)
same,AC50,[2],9340 nM (active)
same,AC50,[3],18600 nM (active)
same,outcome,[7],inactive
Cc1ccc(Nc2ncc3c(n2)N(C)C(=O)N(c2cc(NC(=O)c4cccc(C(F)(F)F)c4)ccc2C)C3)cn1,AC50,[1],105 nM (active)
same,AC50,[2],74.2 nM (active)
same,AC50,[3],11.8 nM (active)
same,IC50,[7],74.2 nM (active)
Cc1c(F)ccc(C(=O)Nc2cc([N+](=O)[O-])ccc2N2CCN(C)CC2)c1Cl,AC50,[1],26300 nM (active)
same,outcome,[2],inactive
same,outcome,[3],inactive
same,outcome,[7],inactive
N#CCC1(n2cc(-c3ncnc4[nH]ccc34)cn2)CN(C2CCN(C(=O)c3ccnc(C(F)(F)F)c3F)CC2)C1,outcome,[1],inactive
same,outcome,[2],inactive
same,outcome,[3],inactive
same,outcome,[7],inactive
COc1cc([C@@H](CC(=O)O)c2ccc(C)c(CN3C[C@@H](C)Oc4ccccc4S3(=O)=O)c2)cc2nnn(C)c12,outcome,[1],inactive
same,outcome,[2],inactive
same,outcome,[3],inactive
same,outcome,[7],inactive
C[C@H]1COCCN1c1cc(C2(S(=O)(=O)C3CC3)CC2)nc(-c2ccc(NC(=S)NCCO)cc2)n1,AC50,[1],295 nM (active)
same,AC50,[2],332 nM (active)
same,AC50,[3],26.3 nM (active)
same,IC50,[7],4680 nM (active)
Cc1ccc(-c2nc(N)nc3c2nnn3Cc2cccc(CO[C@H]3CCOC3)n2)o1,outcome,[1],inactive
same,outcome,[2],inactive
same,outcome,[3],inactive
same,outcome,[7],inactive
O=C1CC(c2c[nH]c3ccc(F)cc23)C(=O)N1 (configuration not stated),outcome,[1],inactive
same,outcome,[2],inactive
same,outcome,[3],inactive
same,outcome,[7],inactive
Cc1nc2c(-c3cnc(N)nc3)nc(N3CCOCC3)nc2n1C(C)C,AC50,[1],742 nM (active)
same,AC50,[2],1050 nM (active)
same,AC50,[3],332 nM (active)
same,AC50,[4],742 nM (active)
same,fold change,[5]; [9],0.815 (inactive)
same,fold change,[5]; [10],0.682
same,cell count,[5]; [11],1980
same,cell count,[5]; [12],2430
same,z-score,[6]; [13],5.52 (active)
same,z-score,[6]; [14],-0.403
same,viability,"[8]; at 0.000305 µM, OCI-C5x cells, with rucaparib 10 µM, 100% = cells with rucaparib alone",117% (inactive)
same,viability,"[8]; at 0.000305 µM, OCI-C5x cells, without rucaparib",112% (inactive)
same,viability,"[8]; at 0.000305 µM, OCI-P5x cells, with rucaparib 20 µM, 100% = cells with rucaparib alone",108% (inactive)
same,viability,"[8]; at 0.000305 µM, OCI-P5x cells, without rucaparib",109% (inactive)
same,viability,"[8]; at 0.00122 µM, OCI-C5x cells, with rucaparib 10 µM, 100% = cells with rucaparib alone",120% (inactive)
same,viability,"[8]; at 0.00122 µM, OCI-C5x cells, without rucaparib",120% (inactive)
same,viability,"[8]; at 0.00122 µM, OCI-P5x cells, with rucaparib 20 µM, 100% = cells with rucaparib alone",95.6% (active)
same,viability,"[8]; at 0.00122 µM, OCI-P5x cells, without rucaparib",109% (inactive)
same,viability,"[8]; at 0.00488 µM, OCI-C5x cells, with rucaparib 10 µM, 100% = cells with rucaparib alone",120% (inactive)
same,viability,"[8]; at 0.00488 µM, OCI-C5x cells, without rucaparib",116% (inactive)
same,viability,"[8]; at 0.00488 µM, OCI-P5x cells, with rucaparib 20 µM, 100% = cells with rucaparib alone",92.3% (active)
same,viability,"[8]; at 0.00488 µM, OCI-P5x cells, without rucaparib",113% (inactive)
same,viability,"[8]; at 0.0195 µM, OCI-C5x cells, with rucaparib 10 µM, 100% = cells with rucaparib alone",111% (inactive)
same,viability,"[8]; at 0.0195 µM, OCI-C5x cells, without rucaparib",114% (inactive)
same,viability,"[8]; at 0.0195 µM, OCI-P5x cells, with rucaparib 20 µM, 100% = cells with rucaparib alone",90.3% (active)
same,viability,"[8]; at 0.0195 µM, OCI-P5x cells, without rucaparib",108% (inactive)
same,viability,"[8]; at 0.0781 µM, OCI-C5x cells, with rucaparib 10 µM, 100% = cells with rucaparib alone",98.8% (active)
same,viability,"[8]; at 0.0781 µM, OCI-C5x cells, without rucaparib",116% (inactive)
same,viability,"[8]; at 0.0781 µM, OCI-P5x cells, with rucaparib 20 µM, 100% = cells with rucaparib alone",77.8% (active)
same,viability,"[8]; at 0.0781 µM, OCI-P5x cells, without rucaparib",97.3% (active)
same,viability,"[8]; at 0.313 µM, OCI-C5x cells, with rucaparib 10 µM, 100% = cells with rucaparib alone",102% (inactive)
same,viability,"[8]; at 0.313 µM, OCI-C5x cells, without rucaparib",103% (inactive)
same,viability,"[8]; at 0.313 µM, OCI-P5x cells, with rucaparib 20 µM, 100% = cells with rucaparib alone",68.3% (active)
same,viability,"[8]; at 0.313 µM, OCI-P5x cells, without rucaparib",76.9% (active)
same,viability,"[8]; at 1.25 µM, OCI-C5x cells, with rucaparib 10 µM, 100% = cells with rucaparib alone",69.8% (active)
same,viability,"[8]; at 1.25 µM, OCI-C5x cells, without rucaparib",54.3% (active)
same,viability,"[8]; at 1.25 µM, OCI-P5x cells, with rucaparib 20 µM, 100% = cells with rucaparib alone",37.6% (active)
same,viability,"[8]; at 1.25 µM, OCI-P5x cells, without rucaparib",34.8% (active)
same,viability,"[8]; at 5 µM, OCI-C5x cells, with rucaparib 10 µM, 100% = cells with rucaparib alone",34.3% (active)
same,viability,"[8]; at 5 µM, OCI-C5x cells, without rucaparib",32.9% (active)
same,viability,"[8]; at 5 µM, OCI-P5x cells, with rucaparib 20 µM, 100% = cells with rucaparib alone",13.7% (active)
same,viability,"[8]; at 5 µM, OCI-P5x cells, without rucaparib",14.6% (active)
N#Cc1ccnc(N2C(=O)CC[C@H]2C(=O)N(c2cncc(F)c2)[C@H](C(=O)NC2CC(F)(F)C2)c2ccccc2Cl)c1,outcome,[1],inactive
same,outcome,[2],inactive
same,outcome,[3],inactive
same,outcome,[7],inactive
O=C(O)c1ccc(CN2CCC(CN[C@@H]3C[C@H]3c3ccccc3)CC2)cc1,outcome,[1],inactive
same,outcome,[2],inactive
same,outcome,[3],inactive
same,outcome,[7],inactive
CC(C)Oc1ccc(-c2nn([C@@H](C)c3oc4ccc(F)cc4c(=O)c3-c3cccc(F)c3)c3ncnc(N)c23)cc1F,outcome,[1],inactive
same,outcome,[2],inactive
same,outcome,[3],inactive
same,outcome,[7],inactive
Cc1ccc(S(=O)(=O)Cc2nc(-c3ccc(C(=O)NCc4cccnc4)cc3)oc2C)cc1,AC50,[1],52.5 nM (active)
same,AC50,[2],16.6 nM (active)
same,AC50,[3],14.8 nM (active)
same,AC50,[4],20.9 nM (active)
same,fold change,[5]; [9],0.957 (inactive)
same,fold change,[5]; [10],0.598
same,cell count,[5]; [11],5090
same,cell count,[5]; [12],5320
same,z-score,[6]; [13],-0.778 (inactive)
same,z-score,[6]; [14],-0.8
CC(=NNC(=O)c1cccc(S(=O)(=O)N2CCOCC2)c1)c1cc(Cl)ccc1O,AC50,[1],8330 nM (active)
same,AC50,[2],6610 nM (active)
same,AC50,[3],5900 nM (active)
same,outcome,[7],inactive
Cc1cc(F)c(C(=O)Nc2cccc(-c3nncn3C(C)C)n2)cc1-n1cnc(C2CC2)c1,AC50,[1],16600 nM (active)
same,AC50,[2],18600 nM (active)
same,AC50,[3],18600 nM (active)
same,IC50,[7],18600 nM (active)
